# Experimental data taken from PubChem BioAssay.
# The source made the active and inactive calls.
# How the values were obtained:
# [1] = compound effects on lung adenocarcinoma cell viability – A549, calcein-AM fluorescence, 48 h, basal, profiling panel (AID 1162); settings: higher = more signal
# [2] = compound effects on differentiated 3T3-L1 adipocyte viability – cell-based, 3T3-L1 adipocytes, calcein-AM fluorescence, 48 h, basal, profiling panel (AID 1163); settings: 3T3-L1 adipocytes viability, higher = more signal
# [3] = compound effects on hepatocellular carcinoma cell viability – HepG2, calcein-AM fluorescence, 48 h, basal, profiling panel (AID 1164); settings: higher = more signal
# [4] = compound effects on multiple myeloma cell viability – MM1S, calcein-AM fluorescence, 48 h, basal, profiling panel (AID 1165); settings: higher = more signal;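 also: viability of MM1S multiple myeloma cells under basal unstimulated conditions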
# [5] = calcein-AM signal in unstimulated myeloma cells – cell-based, calcein-AM fluorescence, 48 h, PK04 Diversity Set, profiling panel (AID 1166); settings: RPMI8226 myeloma viability, higher = more signal;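 also: cells grown under basal conditions without added stimulus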
# [6] = JC-1 mitochondrial signal, unstimulated HepG2 cells – cell-based, JC-1 fluorescence, 24 h, 100 nL compound, profiling panel (AID 1167); settings: HepG2 mitochondrial potential, higher = more signal
# [7] = JC-1 mitochondrial signal, unstimulated adipocytes – cell-based, JC-1 fluorescence, 3T3-L1 adipocytes, 24 h, 100 nL compound, profiling panel (AID 1168); settings: JC-1 mitochondrial fluorescence, higher = more signal, called active from +8 up or from −8 down
# [8] = JC-1 mitochondrial signal, unstimulated myeloma cells – cell-based, JC-1 fluorescence, RPMI8226, 24 h, 100 nL compound, profiling panel (AID 1169); settings: JC-1 mitochondrial potential fluorescence, higher = more signal
# [9] = JC-1 mitochondrial signal, unstimulated MM1S myeloma – cell-based, JC-1 fluorescence, 24 h, 100 nL compound, profiling panel (AID 1170); settings: MM1S mitochondrial potential, higher = more signal
# [10] = resazurin metabolic signal in A549 cells – cell-based, resazurin fluorescence, 24 h, PK04 Diversity Set, profiling panel (AID 1171); settings: A549 viability, higher = more signal, called active from +8 up or from −8 down
# Also: test concentration not given here.
SMILES,z-score [1],z-score [2],z-score [3],z-score [4],z-score [5],z-score [6],z-score [7],z-score [8],z-score [9],z-score [10]
COc1ccc([Si](C)(C)[C@H]2[C@H](CCO)O[C@@]3(C(=O)N(Cc4ccccc4)c4ccc(N5C(=O)c6cccc7cccc5c67)cc43)[C@@H]2C)cc1,0.318,0.535,-2.11,-1.02,-3.03,1.63,2.08 (inactive),-0.815,-0.923,-1.46 (inactive)
COC(=O)c1ccc(C#CC(NP(=O)(c2ccccc2)c2ccccc2)c2ccccc2)cc1 (stereo not given),-0.341,-0.0724,0.428,-3.15,-3.5,-0.798,-0.174 (inactive),-0.352,-1.3,-0.491 (inactive)
CC[C@@H]1C=C(C(=O)O)[C@H](c2ccccc2)N1S(=O)(=O)c1ccc([N+](=O)[O-])cc1,-0.353,-0.49,0.271,0.0363,0.0806,0.414,-0.375 (inactive),0.769,-0.877,0.0551 (inactive)
O=C1OCCC=C[C@H]2OC34C=CCN(Cc5ccccc5)C(=O)[C@H]3N(CCO)C(=O)[C@@H]4C12 (stereo not given in full),-0.0905,1.64,-0.781,0.918,-0.125,0.207,0.903 (inactive),0.374,0.183,-0.727 (inactive)
CC(C)CNC(=O)[C@@]1(C)c2ccccc2C(=O)N(Cc2ccc(OC(F)(F)F)cc2)[C@H]1c1ccc(CO)cc1,1.69,1.68,0.65,-0.249,-0.358,3.03,-0.481 (inactive),0.862,1.38,1.32 (inactive)
C=CCc1cccc([C@@H]2[C@@H](C)CC[C@H]3C(=O)N4[C@H](c5cccc(CC=C)c5)[C@@H](C)CC[C@H]4C(=O)N23)c1,-0.814,1.29,-0.746,-3.58,-3.9,2.17,0.639 (inactive),-0.811,-1.28,3.27 (inactive)
O=C(O)[C@@H]1Cc2c([nH]c3ccccc23)[C@@H](c2ccccc2)N1,0.0265,1.21,-0.55,0.424,0.519,0.516,-0.284 (inactive),-0.122,0.0857,0.216 (inactive)
COc1ccc([Si](C)(C)[C@H]2[C@H](CC(=O)N(CCO)Cc3ccccc3)O[C@@]3(C(=O)N(C)c4ccccc43)[C@@H]2C)cc1,-0.836,0.899,-1.12,-1.84,-3.42,-0.433,0.505 (inactive),-0.965,-0.176,0.221 (inactive)
COC(=O)C[C@H]1O[C@]2(C(=O)N(Cc3ccccc3)c3ccc(I)cc32)[C@@H](C)[C@@H]1[Si](C)(C)c1ccc(OC)cc1,-0.344,1.02,0.638,-0.077,-1.22,2.66,-1.07 (inactive),-0.226,0.211,-0.923 (inactive)
COc1ccc(C(=O)Nc2ccc(CN3C(=O)[C@]4(O[C@H](CCn5cc(CCO)nn5)[C@@H]([Si](C)(C)c5ccc(OC)cc5)[C@@H]4C)c4ccccc43)cc2)cc1,-3.11,-0.616,-4.54,-2.68,-4.37,1.17,1.3 (inactive),-1.1,-1.8,-3.05 (inactive)
CCOC(=O)C1=CC[C@@H](c2ccc(-c3ccc(OCc4ccccc4)cc3)c(OC)c2)N(S(=O)(=O)c2ccc(C)cc2)[C@H]1c1ccccc1,-0.603,-0.416,0.418,-1.23,-0.119,4.16,0.51 (inactive),-0.161,-1.54,0.751 (inactive)
C#CCCCON=C1C[C@@H](O)[C@@H](O)[C@@H]2[C@@H]3C(=O)N(Cc4ccc5c(c4)OCO5)C(=O)[C@@H]3CC[C@H]12,0.391,-0.027,-0.464,0.484,0.0196,-0.537,-0.0334 (inactive),-0.427,-0.778,0.495 (inactive)
CCOC(=O)C1=CCC(c2cccc3ccccc23)N(S(=O)(=O)c2ccc(C)cc2)C1 (stereo not given),-0.989,-1,-0.106,-0.0257,0.291,1.98,-0.759 (inactive),-0.498,-1.64,-0.658 (inactive)
CCC(=O)[C@]12O[C@@]3([C@@H]4C(=O)OCC[C@@H]41)N(CC)C(C)=C(C(=O)OC)[C@@H](c1ccccc1)N3C2=O,0.569,1.77,0.0496,-0.868,-1.8,0.684,0.112 (inactive),-0.537,0.541,-0.257 (inactive)
Cc1ccc(N2C(=O)c3ccccc3[C@](C)(C(=O)O)[C@@H]2c2ccc(CO)cc2)nc1,0.0643,0.937,-0.0479,-0.231,0.614,0.521,0.23 (inactive),-0.167,0.25,0.755 (inactive)
CO[C@H]1O[C@H](CO)[C@@H](OC(=O)Nc2ccc3c(c2)OCO3)[C@H](OC(=O)Nc2ccccc2)[C@@H]1OC(=O)Nc1ccccc1,-0.279,-0.0955,-1.27,-2,-1.66,-1.17,0.157 (inactive),-0.611,-0.191,-1.57 (inactive)
O=C(CS)NCCCCCNC(=O)[C@H]1C[C@H]2C(=O)N[C@@H](Cc3ccccc3)C(=O)N2[C@H]1c1ccc(O)cc1,-0.142,1.62,-1.02,-0.193,0.575,0.248,0.765 (inactive),-0.539,0.368,0.411 (inactive)
CC[C@H]1C2=C3C(CC[C@H]4C(OC)OC[C@](C)([C@@H]34)N(C(=O)OC(C)(C)C)C2)C(CO)C1CO (stereo not given in full),-0.499,0.561,0.656,1,0.586,-0.528,0.0846 (inactive),-0.38,-1.26,-1.28 (inactive)
N#Cc1ccc(NN2C(C(O)c3ccc(I)cc3)C=CC3C(=O)N(c4ccccc4)C(=O)C32)cc1 (stereo not given),-0.668,-0.392,0.0254,-1.03,-0.251,-0.895,0.641 (inactive),-0.586,-0.263,-0.383 (inactive)
COC(=O)c1c(CC[C@@H](CO)NC(=O)N[C@H](Cn2cc(-c3cncn3C)nn2)C(C)C)oc(C(C)=O)c1C(=O)OC,0.128,1.93,-0.102,0.191,-0.344,0.57,1.43 (inactive),-0.444,-0.289,-0.169 (inactive)
COc1cc(CO)cc(I)c1O[C@H]1C=C(C(=O)NCCO)C[C@@H](NCCc2c[nH]c3ccccc23)[C@@H]1O,1.74,-0.335,0.0706,-0.68,-0.391,-1.01,1.01 (inactive),0.166,-0.389,0.279 (inactive)
C[N+](C)(C)CCCCNC(=O)[C@H]1C[C@H]2C(=O)NCC(=O)N2[C@H]1c1cccc(OCCO)c1,-0.471,-0.387,-0.347,-0.0358,0.311,-1.13,-0.373 (inactive),-0.074,-0.314,-0.0078 (inactive)
C=CCC(OC(C)=O)[C@@H]1[C@@H](N(Cc2cccc3ccccc23)C(=O)c2ccc(C)cc2)c2cc(OCCCO)ccc2N1C(=O)c1ccc(-c2ccccc2)cc1 (stereo not given in full),1.1,0.719,1.47,1.07,0.783,3.02,-0.0453 (inactive),0.456,-0.848,0.417 (inactive)
C=CC[C@@]1(C(=O)N2CCOCC2)N=C(c2ccc(OCCCO)cc2)O[C@@H]1c1ccccc1,0.429,1.9,-0.55,-0.0274,-0.624,0.13,1.09 (inactive),-0.357,0.216,1.85 (inactive)
O=C1OCC=C[C@H]2OC34C=CCN(Cc5ccccc5)C(=O)[C@H]3N(CCCCCO)C(=O)[C@@H]4[C@@H]12 (stereo not given in full),0.16,2.65,-0.566,-0.231,-0.166,0.00385,1.45 (inactive),1.27,1.72,-0.208 (inactive)
CO[C@@H]1COC(=O)CC=C[C@@H](C)[C@H](OC)COC(=O)CC=C[C@H]1C,0.275,0.793,1.14,-1.03,0.834,0.692,0.502 (inactive),-0.793,1.21,0.756 (inactive)
COC(=O)Cn1c(C(=O)N2CCCC2)cc2c1C[C@H]1CN(C(=O)c3ccccc3)[C@@](Cc3ccc(OC)cc3)(C(=O)OC)[C@@H]21,-0.643,-0.574,0.0447,-1.72,-2.24,1.49,-1.1 (inactive),-0.623,-1.95,-1.09 (inactive)
O=C1C[C@@](C(=O)NCCN2CCOCC2)(c2ccc([N+](=O)[O-])cc2)[C@@H](c2ccc(CO)cc2)N1C1CCCCC1,1.16,0.936,0.339,0.324,0.633,0.899,0.295 (inactive),0.36,1.22,0.981 (inactive)
CN(C)CCCC[C@@H]1NC(=O)[C@@H]2C[C@H](C(=O)NCCCCCNC(=O)CS)[C@H](c3ccc(O)cc3)N2C1=O,0.748,0.387,-1.02,-0.0855,0.262,1.61,0.642 (inactive),-0.238,0.422,-0.207 (inactive)
